High-throughput results deposited in PubChem BioAssay by National Center for Advancing Translational Sciences (NCATS).
Nrf2 inh – inhibitors of Nrf2 signaling; A549 ARE-Fluc reporter, luciferase luminescence, 18-24 h; Potency, µM (top dose mostly 46 µM), actives largely listed as inhibitors; actives 2.1% (n = 360,000); AID 504444; note: nearly all actives have a fitted effect of over 60% in size
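In this cell-based qHTS, ARE-driven firefly luciferase in A549 cells reports Nrf2 activity; the luminescent signal after BugLite lysis is the measured value, with a prior CellTiter-Fluor read for cell health.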
Giardia killer – Giardia lamblia killing; Giardia lamblia trophozoite viability; activity change, % at 7.66 µM, hits read low; actives 0.15% (n = 340,000); in the data active = activity change below about -80%; inconclusive = between about -30% and that limit;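 note: parasites exposed to compound for two days anaerobically before the ATP read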
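Anaerobic 48 hrs incubation at 37 deg C of 100 trophozoites/well with test compounds; ATPLite 1-Step luminescence, 15-30 min RT, reports cellular ATP as viability.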
PI4K2A inh – inhibitors of human PI4K2A | Q9BTU6 | purified PI4K2A, ADP-Glo luminescence, 1 h; active compounds read low | activity change, negative = inhibition, % at 76.9 µM | actives 0.13% (n = 420,000) | AID 1346378; in the data active = activity change below about -50%; inconclusive = mostly about -30% to -49%
Target sequence (Q9BTU6 whole entry, looked up): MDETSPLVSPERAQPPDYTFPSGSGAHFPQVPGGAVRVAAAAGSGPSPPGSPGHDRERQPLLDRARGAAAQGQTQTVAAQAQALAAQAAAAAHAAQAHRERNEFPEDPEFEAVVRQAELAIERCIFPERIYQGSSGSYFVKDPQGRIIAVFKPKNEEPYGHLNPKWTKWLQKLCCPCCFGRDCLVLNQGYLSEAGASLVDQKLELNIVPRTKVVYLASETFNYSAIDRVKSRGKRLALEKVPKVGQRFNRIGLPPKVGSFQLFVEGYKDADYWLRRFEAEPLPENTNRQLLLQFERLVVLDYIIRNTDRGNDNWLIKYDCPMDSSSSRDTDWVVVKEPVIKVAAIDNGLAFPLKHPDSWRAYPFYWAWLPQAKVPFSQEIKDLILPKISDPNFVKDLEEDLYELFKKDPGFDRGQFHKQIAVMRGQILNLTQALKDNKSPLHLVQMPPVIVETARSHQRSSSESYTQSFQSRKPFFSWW
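In this quantitative HTS, ADP production by PI4K2A was quantified luminescently after 1 h at ambient temperature; 100 microM adenosine served as plate-quality control.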
KB-3-1 cytotox – kills parental KB-3-1 adenocarcinoma cells | KB-3-1 viability, CellTiter-Glo ATP luminescence, 72 h | Potency, µM (highest dose often 46.1 µM), most hits filed as cytotoxic | actives 1.4% (n = 400,000) | AID 1347075; note: nearly all actives have a fitted effect of over 60% in size
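72 h, 37 °C compound treatment of KB-3-1 parental cells; CellTiter-Glo added, 10 min, luminescence read. Data corrected against DMSO-only plates and normalized before curve fitting.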
KB-V1 cytotox – kills drug-selected multidrug resistant KB-V1 cells; actives 3.4% (n = 400,000); Potency, µM (series often up to 46.1 µM), usual class: cytotoxic; KB-V1 MDR cells viability, CellTiter-Glo, 72 h; AID 1347076; note: nearly all actives have a fitted effect of over 60% in size
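Cells of the MDR subline KB-V1 are plated, dosed with compound at multiple concentrations, and incubated 72 h at 37 degrees C; CellTiter-Glo is then added and luminescence read after 10 min.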
A549 tox – A549 cytotoxicity, counter-screen for Nrf2 inhibitors | A549 ARE-Fluc cells, CellTiter-Fluor viability, 18-24 h | Potency, µM (highest dose often 46 µM), most hits filed as inhibitors | actives 0.16% (n = 390,000)
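A549 ARE_Fluc cells in 5% FBS OPTI-MEM were exposed to compounds in concentration-response for 18-24 h at 37 deg C. Viability was read by CellTiter-Fluor fluorescence (Ex 405/Em 525) after 30 min, before the luciferase read.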
Large screens that a line does not name were inactive; ! = not confirmed by another sample. A selection: hits, their analogues and other compounds. The true share with any hit is near 5.7%. Unless noted, calls come from the whole dose curve; as a rule, active = well fitted curve in the direction sought with a large enough effect; inconclusive = small, poorly fitted or top-dose-only effect, or another doubt; inactive = no such curve, though single readings can be large; an effect the other way counts as inactive or inconclusive.

Clc1ccc(-c2cccs2)nn1	none
COCCCNC(=S)NNC(=O)C1CC1c1ccc(C(C)(C)C)cc1 (configuration not stated)	Nrf2 inh 20.6µM, KB-3-1 cytotox inconclusive
COCC(C)NC(=O)c1cccc([N+](=O)[O-])c1 (configuration not stated)	none
Cc1ccc2c(c1)sc(-c1ccc(N(C)C)cc1)[n+]2C	Nrf2 inh 2.1µM, KB-3-1 cytotox 1.8µM, A549 tox inconclusive
Cc1cc2c(cc(C(=O)OCC(=O)NCc3cccs3)n2C(C)C)o1	KB-3-1 cytotox 9.2µM, KB-V1 cytotox inconclusive
Cn1c(-c2ccc3c(c2)OCO3)cnc1NCc1cccc(Cl)c1	KB-V1 cytotox inconclusive
CC(NC(=O)c1nn(C)c(=O)c2ccccc12)c1ccccc1 (configuration not stated)	KB-V1 cytotox 21µM
CC(C)c1ccc(NC(=O)OC2CCC23CCC(c2ccccc2)CC3)cc1 (configuration not stated)	none (no result: Nrf2 inh, Giardia killer, KB-3-1 cytotox, KB-V1 cytotox, A549 tox)
Nc1c2c(nc3sc4c(c13)CCCCC4)CCCCC2	KB-3-1 cytotox inconclusive, KB-V1 cytotox 8.2µM
CCn1nc(C)c(NC(=O)/C=C/c2cnn(C)c2C)c1C	KB-3-1 cytotox inconclusive
Cc1cccc(OCC(=O)NCCc2nc3ccccc3[nH]2)c1C	none (no result: Giardia killer)
CN(CC(=O)Nc1ccc(F)cc1)C(=O)CSc1nnc(Cc2ccccc2)o1	KB-V1 cytotox 16µM
Fc1cc2[nH]c(=S)[nH]c2c(Br)c1N1CCSCC1	KB-3-1 cytotox 2.1µM, KB-V1 cytotox inconclusive
S=C(NCCSCc1ccc(Cl)c(Cl)c1)Nc1ccccc1	Nrf2 inh inconclusive
CC(C)CN1C(=O)C(=O)N(CC(=O)c2ccc3c(c2)CCCC3)C1=O	KB-V1 cytotox 16.4µM
O=C(N/N=C/c1cc2c(cc1[N+](=O)[O-])OCO2)c1ccc2c(c1)OCO2	none
COc1cccc(C(=O)NC2CCCC2)c1	none
Cc1c(C)n(Cc2ccccc2)c2ncnc(NN)c12	Nrf2 inh 25.9µM
CC1(C(=O)NCc2cccs2)Cc2c(-c3ccc4c(c3)OCO4)ccnc2O1 (configuration not stated)	KB-3-1 cytotox 5.17µM, KB-V1 cytotox inconclusive (no result: Nrf2 inh, Giardia killer, A549 tox)
Cc1cccc(Cc2c(C)nc3nc(SCC(=O)NCc4ccco4)nn3c2C)c1	Nrf2 inh inconclusive, KB-3-1 cytotox inconclusive, KB-V1 cytotox inconclusive
Cn1c(=O)c2c(nc(NCc3ccccc3)n2Cc2ccc(Cl)c(Cl)c2)n(C)c1=O	Nrf2 inh inconclusive, KB-3-1 cytotox inconclusive, KB-V1 cytotox 18µM, A549 tox inconclusive (no result: Giardia killer)
Cc1ccc(NC(=O)CN(C)C(=O)Cc2c[nH]c3ccccc23)cc1	KB-V1 cytotox 18µM
O=C(CN1CCN(Cc2ccc(Cl)cc2)CC1)N/N=C/C=C/c1ccccc1[N+](=O)[O-]	Nrf2 inh inconclusive, KB-3-1 cytotox 21µM
COC(=O)[C@H]1C[C@@]2(N3CCCCC3)c3ccccc3N(C(=O)OC(C)(C)C)[C@H]2N1C(=O)OC(C)(C)C	none (no result: Nrf2 inh, Giardia killer, KB-3-1 cytotox, KB-V1 cytotox, A549 tox)
COc1cc(/C=N/N2C(=O)C3C4c5ccccc5C(c5ccccc54)C3C2=O)ccc1O (configuration not stated)	Nrf2 inh inconclusive, KB-V1 cytotox 10µM
Cc1ccc2nc(SCc3nc4cc(Cl)ccc4c(=O)[nH]3)[nH]c2c1	none
CC[C@]12c3[nH]c4ccccc4c3CCN1C(=O)C(CC(=O)NC/C=C(\C)CCC=C(C)C)C[C@@H]2C(=O)N1CCN(C(=O)c2ccco2)CC1 (some centres not stated)	Nrf2 inh 23µM
CCOc1ccccc1N(C)C(=O)Cn1cnc2onc(-c3ccc(F)cc3)c2c1=O	KB-V1 cytotox inconclusive (no result: Giardia killer)
CC(=O)Nc1ccc(NC(=O)C(C)OC(=O)c2ccccc2NS(=O)(=O)c2cccs2)cc1 (configuration not stated)	none
COc1cc(Cn2cc([C@]34C[C@H]5C(=O)N(C)CC(=O)N5[C@H]3N(S(=O)(=O)c3ccccc3)c3ccccc34)c3ccccc32)cc(OC)c1	none (no result: Nrf2 inh, Giardia killer, KB-3-1 cytotox, KB-V1 cytotox, A549 tox)
Cc1cccc(NC(=O)CSc2nc3ccccc3c3nc(CCc4c(C)n[nH]c4C)nn23)c1	Nrf2 inh 10µM, KB-3-1 cytotox inconclusive, KB-V1 cytotox 23µM!, A549 tox inconclusive
C[N+]1(CC(=O)c2ccc(I)cc2)CCCc2ccccc21 (configuration not stated)	KB-3-1 cytotox inconclusive (no result: Nrf2 inh, Giardia killer, PI4K2A inh, A549 tox)
CC1CCn2c(nc3cc(C(=O)NCc4ccccc4)ccc32)C1 (configuration not stated)	none (no result: Nrf2 inh, Giardia killer, KB-3-1 cytotox, KB-V1 cytotox)
O=C(Nc1ccc(Cl)cc1)/C(=C/c1cccc(O)c1)c1nc2ccccc2s1	Nrf2 inh inconclusive, KB-3-1 cytotox 2.91µM, KB-V1 cytotox inconclusive, A549 tox inconclusive
CC1(CCC(=O)O)C(=O)CCC2C1CCC1(C)C2CCC1(C)O (configuration not stated)	KB-V1 cytotox inconclusive
COCCNC(=S)NC(=O)c1ccc(C(C)(C)C)cc1	none
CN(C)c1ccc(C=O)cc1[N+](=O)[O-]	none (no result: Nrf2 inh, Giardia killer, PI4K2A inh, A549 tox)
NS(=O)(=O)c1cccc(NC(=S)NC(=O)C23CC4CC(CC(C4)C2)C3)c1	KB-V1 cytotox 18.4µM
OCc1c[nH]c2ccccc12	none
COc1cccc2sc(Nc3nc(-c4cc5ccccc5oc4=O)cs3)nc12	KB-3-1 cytotox inconclusive, KB-V1 cytotox 8.2µM
Cc1c(Br)c([N+](=O)[O-])nn1CCCC(=O)N1CCN(c2ccccc2)CC1	KB-3-1 cytotox inconclusive, KB-V1 cytotox 21µM
COc1cccc(-c2cc(C(=O)Nc3ccc(F)cc3)[nH]n2)c1	Nrf2 inh 2.59µM (no result: Giardia killer)
COc1ccc(CCNC(=O)CCN2C(=O)C(C)Oc3ccc(C)cc32)cc1OC (configuration not stated)	KB-V1 cytotox 8.2µM
COc1cccc(NC(=O)c2sc(NC(=O)c3ccncc3)nc2C)c1	Nrf2 inh 11.6µM, KB-V1 cytotox inconclusive
O=C(N/N=C/c1ccccc1)c1ccc2c(c1)OCO2	none
C#CCNC(=O)C[C@@H]1C(=O)N(CCc2ccc(Cl)cc2)C2=CCCCC[C@]21C(=O)OC	none (no result: Nrf2 inh, Giardia killer, KB-3-1 cytotox, KB-V1 cytotox, A549 tox)
Cc1cc(C)c[n+](C2=C([O-])c3ccccc3C(=O)/C2=N\S(=O)(=O)c2cccs2)c1	Nrf2 inh 20.6µM, KB-3-1 cytotox inconclusive, A549 tox inconclusive
C[C@H]1[C@@H](C(=O)N2CCCC2)Cc2nc3ccccc3nc2C[C@@H]1c1ccccc1	none (no result: Nrf2 inh, Giardia killer, KB-3-1 cytotox, KB-V1 cytotox, A549 tox)
CCCCCCCCCCCCCCCC[n+]1ccc(C)cc1	KB-3-1 cytotox 1.6µM, KB-V1 cytotox inconclusive (no result: Nrf2 inh, Giardia killer, PI4K2A inh, A549 tox)
